The text below walks through data of the supplement of paper PMC11417369.

Whole data set: some 25,000 sequences, median “ln(normalized median fluorescence intensity)” near 7.1, cut for the highest 2% near 10. For the sample, the highest values were picked, then their nearest neighbours and some sequences at random.

The experiment deals with PfSIP2 AP2 domain 1 (GST-tagged). Description: gcPBM binding intensity (ln(normalized median fluorescence intensity)); higher = stronger DNA binding. Put shortly:
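GST-tagged P. falciparum DNA-binding domains, expressed in E. coli (about 25 μg on average), were applied for 1 h to an Agilent 4 × 180k array of primer-extended double-stranded 36-bp intergenic genomic probes plus negative controls. The binding buffer was 1× PBS with 1% milk, 0.2 mg/ml BSA, 0.5% salmon testes DNA and 0.03% Triton X-100. Bound protein was detected with Alexa488 anti-GST antibody and scanned at 488 nm. Binding intensity is the highest Masliner-normalised natural-log median intensity across replicate spots of either probe orientation.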
“TTACTATGTAAACACACATGCAATATATGTTAAGCC [TGCATGCA_site253]”: the “gcPBM binding intensity (ln)” value was 6.91.

With “TTTTTTAAATATTATTTTTATGAGTAAATATATTAT [GTGCAC_negctrl_site277]”, the “gcPBM binding intensity (ln)” value stood at 6.71.

For the sequence “TTTATGAAACAGTGCACACATAAAAATAAATACATA [CACACA_site5631]”, the “gcPBM binding intensity (ln)” value is 11.2.

Take “TTTTGTTCATACAAATTGGAACAAGACAAAAATATA [XGTACX_negctrl_site327]”: the “gcPBM binding intensity (ln)” value was determined as 7.16.

Take “ATAACATACATAACAACACACAATATTTATAGGTAT [CACACA_site6243]”: the “gcPBM binding intensity (ln)” value amounted to 7.12.

On to “TTTTTTTTTTTTTGTTGTACCCATCATATATACATA [XGTACX_site4342]”, for which the “gcPBM binding intensity (ln)” value was 7.11.

As for “CTTAAATTAATTTGGGTGCATATATTTGTACACATT [GTGCAC_site9948]”, the “gcPBM binding intensity (ln)” value worked out at 10.9.

Turning to “ATCACAAAATGGAATGTTCTATGATATATATGTATA [XGTACX_negctrl_site460]”, the “gcPBM binding intensity (ln)” value stood at 7.02.

On to “TTTTTGTAAAATAAACGTACAAAACAATTGTTCATT [XGTACX_site6537]”, for which the “gcPBM binding intensity (ln)” value came to 6.94.

As to “CTTATTGATTTAAAAAGTACATATATGTATATACAC [XGTACX_site4072]”, the “gcPBM binding intensity (ln)” value was 7.05.

As for “ATTCCACCTTAAAACTGTACTTTCTCAATCTTTTAT [XGTACX_site796]”, the “gcPBM binding intensity (ln)” value was found to be 7.22.

Regarding “TTCATTAAAATTATTACACACAGTTCTTCAACCAAA [CACACA_site3504]”, the “gcPBM binding intensity (ln)” value amounted to 6.84.

Regarding “GCACAAATATATATATATATATATATATATATATAT [GTGCAC_negctrl_site661]”, the “gcPBM binding intensity (ln)” value is 9.36.

Regarding “GTAATTTTATATGGTTGTACATATATATATATATAT [XGTACX_site6659]”, the “gcPBM binding intensity (ln)” value came to 9.68.

In the case of “CATAATTTAAAAAAGGTGCAAAATGGATAATATATA [GTGCAC_site9657]”, the “gcPBM binding intensity (ln)” value is 11.

Consider “TATTGTATCCTTAATGCATGCACCAAATAAAAAAAG [TGCATGCA_site541]”, for which the “gcPBM binding intensity (ln)” value turned out to be 11.1.

For the sequence “AAGGAAAAGTAAAGAAGTACTGTACCGCCAAAAAAA [XGTACX_site2607]”, the “gcPBM binding intensity (ln)” value came out at 6.98.

In the case of “TTTTTTACTTTTGAGACATTTCATATTTTTATTCAC [GTGCAC_negctrl_site730]”, the “gcPBM binding intensity (ln)” value was 6.91.

Turning to “AAGATAAATTATTATAAATCAATTGTGCCAACAATA [CACACA_negctrl_site144]”, the “gcPBM binding intensity (ln)” value stood at 6.69.

Take “GGTAGAAAATCAGTTAAACACACACCGAAAAAAAAA [CACACA_site8934]”: the “gcPBM binding intensity (ln)” value is 7.24.

With “CAGGGCAGGGGGAAGGGTACACATAAAAGAAAATAA [XGTACX_site172]”, the “gcPBM binding intensity (ln)” value was 8.34.

For the sequence “ATAAATAAATTTATACGTACACATAATATATATATA [XGTACX_site4634]”, the “gcPBM binding intensity (ln)” value was 8.89.

As to TATAAGGCAATAATAGTGCACTAAGATATATAATGA, the “gcPBM binding intensity (ln)” value was 10.6.

Regarding “AAAAAAAAATACATATGTACTTATGTATAATGTTGT [XGTACX_site8104]”, the “gcPBM binding intensity (ln)” value was 7.14.

As to “AGAATGAAATAATATACACACAAAGGAAAAATGTAA [CACACA_site3911]”, the “gcPBM binding intensity (ln)” value was 6.76.

“ATTTTGATGATGTATGCACACATTGAAAATGAGAAA [CACACA_site2916]”: the “gcPBM binding intensity (ln)” value came to 9.12.

For the sequence “TAAATATAACAGAATAATATGTGGATTAATAAATGA [CACACA_negctrl_site438]”, the “gcPBM binding intensity (ln)” value was 6.81.

For “TATTAAAATATGTCAGTTCTTAAAAAGTTGATGAGT [GTGCAC_negctrl_site77]”, the “gcPBM binding intensity (ln)” value came out at 7.17.

On to “GACTACACACAAGGGTGTACATATATATTATATATA [XGTACX_site2247]”, for which the “gcPBM binding intensity (ln)” value amounted to 7.31.

As for “TGTGCACATAATTAGTGTACATTTTTTATTTAGACA [XGTACX_site317]”, the “gcPBM binding intensity (ln)” value was found to be 10.9.

For the sequence “ACATATAAAATATATACACACATATAAATACATTAA [CACACA_site3867]”, the “gcPBM binding intensity (ln)” value was 7.06.

Regarding “ATATCATTTTCCTGCACACATAAATTTATATAATAT [CACACA_site1048]”, the “gcPBM binding intensity (ln)” value turned out to be 7.82.

As for “TAATTAATTTACATTTTAATTTTATACAAAATTTAT [CACACA_negctrl_site830]”, the “gcPBM binding intensity (ln)” value came out at 6.7.

In the case of “TATTATATTCTGCTTACACACATATATATATATATA [CACACA_site3060]”, the “gcPBM binding intensity (ln)” value stood at 9.32.

Turning to CTTATAAGAATACTAGTGCACATAATTTAACGAAAA, the “gcPBM binding intensity (ln)” value was determined as 10.6.

Take AAATAATATTGAAAAGTGCATATTTTTGTTGATATA: the “gcPBM binding intensity (ln)” value was determined as 8.42.

ATTCATTTACCAATGGTGCAATATATTTTTATAATG: the “gcPBM binding intensity (ln)” value turned out to be 10.3.

Regarding “TACATATATATTTGTTCACACACACCCAAAAAAAAA [CACACA_site8788]”, the “gcPBM binding intensity (ln)” value is 7.01.

“TATAAACATAAAACCAGTACATATATATTTTTCTTC [XGTACX_site212]”: the “gcPBM binding intensity (ln)” value stood at 6.84.

On to “ATTTATATGCACCATTGTACGTTTTATAAAGTTTGG [XGTACX_site3755]”, for which the “gcPBM binding intensity (ln)” value turned out to be 10.7.

As for “ATTATTTTTCTATGTGTGCACGTGTGGAATGTGTCT [GTGCAC_site9507]”, the “gcPBM binding intensity (ln)” value turned out to be 10.3.

As to “ATATATAACGTGCACACACACATTTACGTATGAATA [CACACA_site6948]”, the “gcPBM binding intensity (ln)” value came to 10.4.

With “ATATATAATAATTGTAGTACAATTAATAAATAAAAT [XGTACX_site3840]”, the “gcPBM binding intensity (ln)” value was 7.08.

With “TAAAAACAAAAATGTTGTACATAATATAAAACAATT [XGTACX_site6380]”, the “gcPBM binding intensity (ln)” value was determined as 7.04.

For the sequence “CTAATCGTGCACAACTGTACATTTGTCAAGGGCAAT [XGTACX_site8662]”, the “gcPBM binding intensity (ln)” value was 10.4.
